The source of these data is PubChem BioAssay (NCATS).

Each structure is given as a SMILES string. Values joined by “and” are separate entries in the source; they are usually repeats but may differ in a detail not shown here. Equal values may be shown once. Records with an inconclusive call do not appear. Active and inactive are the calls of the source. The call rests on the fitted dose curve; in most records, active means well fitted inhibition curve with a large enough effect; inconclusive means small, poorly fitted or top-dose-only effect; inactive means flat fitted curve, though single readings scatter. Where a SMILES comes first, the peptide text is derived from it. Bridges are numbered along the chain shown (N, C = ends).

Test [1] in a line: Drug repurposing screens with cells derived from glioblastoma tumor samples (AID 1345199). Further: nearly all actives have a fitted effect of over 40% in size. Particulars: GBM patient neurospheres viability, ATP luminescence, 48 h. Put shortly:
(§1)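 Primary testing used CD133+ neurospheres from four GBM patients, seven concentrations, 48 h exposure and ATP-based viability; confirmation added three slower-growing patient lines.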

The next test deals with astro (control astrocytes). The test is described as above. Particulars: viability, ATP luminescence, 48 h; series mostly up to 45.9 µM. The method in brief:
as §1

Setting [2] is: at 45.9 µM (top of the series), tumour line B.
[3] abbreviates: at 45.9 µM (top of the series), tumour line D.
Setting [4] is: at 46 µM (top of the series), tumour line A.
The mark [5] stands for this setting: at 46.1 µM (top of the series), tumour line C.
On the % scale 0 is the no-effect control and ±100 the full control effect; potency means the concentration at half of the fitted maximal effect.

On to `CCCCCCCCCCCCCCCC(=O)OCCC1CCN(CCCN2c3ccccc3Sc3ccc(S(=O)(=O)N(C)C)cc32)CC1`, for which the activity, negative = cell killing is -1.24% (inactive) in test [1] (setting [2]), -12.7% (inactive) in test [1] (setting [3]), -28.1% (inactive) in test [1] (setting [4]) and 11% (inactive) in test [1] (setting [5]). Further, the Potency result with astro is “inactive”.
Take `O=C(Cn1cnnn1)N[C@@H]1C(=O)N2C(C(=O)O)=C(CSc3nncs3)CS[C@H]12`: the activity, negative = cell killing in test [1] (setting [2]) is -3.62% (inactive) and -9.64% (inactive); in test [1] (setting [3]) it was -5.02% (inactive) and -0.39% (inactive); in test [1] (setting [4]) it was -29.3% (inactive); in test [1] (setting [5]), 1.48% (inactive) and -8.58% (inactive). Further, the Potency entry with astro was “inactive”.
Consider `CCCC(CCC)C(N)=O`, for which the activity, negative = cell killing in test [1] (setting [2]) was 1.34% (inactive); in test [1] (setting [3]) it was -12.3% (inactive); in test [1] (setting [4]) it was -16.5% (inactive); in test [1] (setting [5]), 0.0882% (inactive). Also, in the test with astro, the Potency entry was “inactive”.
For `Cc1[nH]cnc1C[C@H]1CCc2c(C)c3ccccc3n2C1=O`, in that order: 11.6% (inactive), -27.1% (inactive), -27.2% (inactive), 1.77% (inactive) and “inactive”.
The like results for `NCCCC[C@H](NC(=O)[C@@H]1CCCN1C(=O)[C@@H]1CSSC[C@H](NC(=O)CNC(=O)CNC(=O)CN)C(=O)N[C@@H](Cc2ccc(O)cc2)C(=O)N[C@@H](Cc2ccccc2)C(=O)N[C@@H](CCC(N)=O)C(=O)N[C@@H](CC(N)=O)C(=O)N1)C(=O)NCC(N)=O` (H-GGGCYFQNCPKG-NH2; disulfide 4-9) were, in that order, -8.67% (inactive), 3.33% (inactive), -28% (inactive), 22.1% (inactive) and “inactive”.
On to `CCCC(=O)O[C@]1(C(=O)COC(=O)CC)[C@@H](C)C[C@H]2[C@@H]3CCC4=CC(=O)C=C[C@]4(C)[C@@]3(F)[C@@H](O)C[C@@]21C`, for which the figures for the activity, negative = cell killing in test [1] (setting [2]), in test [1] (setting [3]) and in test [1] (setting [5]) were -13% (inactive), -14.2% (inactive) and 9.54% (inactive), respectively. For the same compound, in test [1] (tumour line A), the Potency was 12.6 µM (active). Further, the Potency result with astro was “inactive”.
